Where “and” joins values, the source holds several entries; their conditions need not be identical. Equal values may be shown once. Compounds without any hit were thinned out: in the full panel of roughly 79,000, 15% have a hit. Calls of active or inactive are those of the source. No stated cut-off is given here; in the data, active means growth inhibition above about 70%; inactive means the rest.
Tests used:
[1] = NCI Yeast Anticancer Drug Screen. Data for the rad52 strain (AID 147);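 further: 0% = growth of vehicle-treated control cultures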; details: S. cerevisiae rad52 mutant growth inhibition, hits give high values
Summary of the method: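 The repair-mutant yeast strain was incubated with compounds, then growth was read and inhibition derived relative to vehicle.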

[2] = NCI Yeast Anticancer Drug Screen. Data for the wt1 strain (AID 149);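 further: 0% = growth of vehicle-treated wt1 cultures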; details: S. cerevisiae wt1 strain (SPY 50644) growth inhibition, hits give high values
Summary of the method: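 Using yeast strain wt1, compound-induced growth inhibition was determined against vehicle-treated cultures.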

[3] = NCI Yeast Anticancer Drug Screen. Data for the rad50EPP+ strain (AID 151);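 further: 0% = growth of vehicle-treated control cultures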; details: S. cerevisiae rad50 mutant strain, hits give high values
Summary of the method: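 Vehicle-normalised growth inhibition; rad50EPP+ yeast strain, altered in DNA damage repair, compound-treated.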

[4] = NCI Yeast Anticancer Drug Screen. Data for the mgt1 strain (AID 153); details: S. cerevisiae mgt1 mutant growth inhibition, hits give high values
Summary of the method: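 Vehicle-normalized growth inhibition is determined in mgt1 yeast, a strain selected for a defined alteration in DNA repair or cell cycle control.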

[5] = NCI Yeast Anticancer Drug Screen. Data for the rad50 strain (AID 155);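 further: 0% = growth of vehicle-only cultures of the same strain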; details: S. cerevisiae rad50 strain growth inhibition, hits give high values
Summary of the method: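 Relative growth inhibition (compound vs vehicle) was measured in yeast with a defined repair-gene alteration.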

[6] = NCI Yeast Anticancer Drug Screen. Data for the mec2-1 strain (AID 157); details: S. cerevisiae mec2-1 strain, hits give high values
Summary of the method: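 Mutant yeast (mec2-1) grown with compound; growth inhibition relative to vehicle control reported.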

[7] = NCI Yeast Anticancer Drug Screen. Data for the rad14 strain (AID 159);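 further: 0% = growth of vehicle-treated control cultures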; details: S. cerevisiae rad14 strain growth inhibition, hits give high values
Summary of the method: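 Screen for anticancer potential: a yeast strain altered in DNA damage repair is grown with compound, and reduced growth is quantified against vehicle controls.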

[8] = at 5.0 µM (retest, dose inferred, filed as 0.5)
[9] = at 50.0 µM (retest, dose inferred, filed as 5.0)

Measured: growth inhibition

COc1ccc(C(=O)C(CN(C)C)CN(C)C)cc1
active: [4]; at 100.0 µM 77% | [6]; at 50.0 µM 74.2% and 75.8%
inactive: [1]; at 1.2 µM -14% | [1]; at 3.7 µM 30% | [1]; at 11.0 µM 30% | [1]; at 33.0 µM 29% | [1]; at 100.0 µM 48% | [2]; at 1.2 µM -5% | [2]; at 3.7 µM -1% | [2]; at 11.0 µM -4% | [2]; at 33.0 µM 3% | [2]; at 100.0 µM 40% | [3]; at 1.2 µM 10% | [3]; at 3.7 µM 19% | [3]; at 11.0 µM 9% | [3]; at 33.0 µM 13% | [3]; at 100.0 µM 17% | [4]; at 1.2 µM -26% | [4]; at 3.7 µM -12% | [4]; at 11.0 µM -8% | [4]; at 33.0 µM 11% | [5]; at 1.2 µM 7% | [5]; at 3.7 µM -1% | [5]; [8] 26% and 8% | [5]; at 11.0 µM -2% | [5]; at 33.0 µM 11% | [5]; [9] 52% and 35% | [5]; at 50.0 µM 35.8% and 45.3% | [5]; at 100.0 µM 51% | [6]; at 1.2 µM -20% | [6]; at 3.7 µM -9% | [6]; [8] 14% and 1% | [6]; at 11.0 µM -4% | [6]; at 33.0 µM 9% | [6]; [9] 63% and 41% | [6]; at 100.0 µM 68% | [7]; at 1.2 µM -13% | [7]; at 3.7 µM -8% | [7]; at 11.0 µM -2% | [7]; at 33.0 µM 19% | [7]; at 100.0 µM 24%

From PubChem BioAssay (NCI)
